From the supplement of paper PMC9948646
Values without a mark were called inactive.

test system: gramicidin D channels in DC22:1PC lipid vesicles (bilayer-modifying potency); test: initial Tl+ fluorescence quench rate relative to no-drug control (NormRate, gramicidin monomer-dimer shift) (ratio (fold of control)); higher = stronger bilayer-modifying effect (equilibrium shifted toward conducting dimers), active = 1.5 or more; conditions: 10 µM; lipid concentration 50 µM; temperature: 25 °C
Procedure: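 Stopped-flow fluorescence quench assay: ANTS-loaded DC22:1PC large unilamellar vesicles doped with gramicidin D (1:2000), 50 µM lipid, equilibrated 10 min with 10 µM drug (0.1% DMSO), mixed with Tl+ quench buffer at 25°C. Initial quench rate (Tl+ influx) was fitted with a modified stretched exponential and normalised to the no-drug control rate (NormRate); duplicates from two independent LUV preparations (triplicates for 7 drugs).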

Structure (SMILES) | initial Tl+ fluorescence quench rate
[H]/N=C(/N)c1ccc(-c2cc(-c3ccccc3)on2)cc1 | 1.08
O=C(NC1CCCCC1)N1CCN(Cc2ccc3c(c2)OCO3)CC1 | 1.13
Cc1cccnc1NC(=O)c1cccc(OCc2c(C)noc2C)c1 | 1.07
c1ccc(Oc2ccc(-c3cc(N4CCNCC4)[nH]n3)cc2)cc1 | 1.44
Cc1cc(Cl)ccc1NC(=O)CCc1ccc(S(=O)(=O)NCC(C)C)cc1 | 1.42
O=C(c1cc2ccccc2o1)N1CCN(Cc2ccc3c(c2)OCO3)CC1 | 1.08
Nc1ncc(-c2cn[nH]c2)cc1-c1nc2cc(Cl)cnc2[nH]1 | 1.08
C[C@H]1c2cccc(O)c2C(=O)C2=C(O)[C@]3(O)C(=O)C(C(N)=O)=C(O)[C@@H](N(C)C)[C@@H]3[C@@H](O)[C@@H]21 | 1.02
Nc1ccc(C(=O)Nc2ccc(-c3nc4ccccc4o3)cc2)cc1 | 1.1
CC(C)[C@H](C(=O)Nc1ccc(S(=O)(=O)N(C)C)cc1)c1ccc(Cl)cc1 | 4.3 (active)
Nc1nccc2ccc(Oc3ccncc3)cc12 | 1.1
Cc1cc(C)nc(-n2nc(C)cc2Nc2ccccc2)n1 | 1.32
O=C(NCCc1c[nH]c2ccccc12)c1cc2ccccc2oc1=O | 1.95 (active)
O=C([C@@H](c1ccc(Cl)cc1)c1cccnc1)N1CCN(c2ccc(C(F)(F)F)cc2)CC1 | 10.5 (active)
O=C1[C@@H](Oc2ccccc2)[C@@H](c2ccc(Cl)cc2)N1CCn1cnc2c(NCc3ccccc3)ncnc21 | 2.02 (active)
O=S(=O)(c1ccc(Cl)cc1)N1CCN(C(=S)NCc2ccco2)CC1 | 1.54 (active)
Cc1cc(NC(=O)c2ccc(S(=O)(=O)N(Cc3ccccc3)C(C)C)cc2)no1 | 1.14
O=C(N[C@H](Cc1ccccc1)C(=O)Nc1ccccc1N1CCOCC1)c1cccs1 | 1.21
Cc1cc(Nc2ccc(C(F)(F)F)cc2)n2ccnc2n1 | 1.05

Structure (SMILES) | initial Tl+ fluorescence quench rate
Cc1ccc(NC(=O)c2nc[nH]c2C(=O)Nc2nc3ccccc3[nH]2)c(C)c1 | 1.88 (active)
C[C@H]1COc2c(N3CCN(C)CC3)c(F)cc3c(=O)c(C(=O)O)cn1c23 | 1.04
CNC(=O)[C@H]1Cc2ccccc2N1C(=O)Cc1ccc(F)cc1 | 1.04
CC1=Nc2ccc(Cl)cc2[C@H](c2ccccc2)N1CCNC(=O)CN(C)C | 1.07
COc1cc(C2=NCCN2)ccc1-n1cc(-c2cccc(C3=NCCN3)c2)nn1 | 1.15
CO[C@@H](C(=O)N1Cc2[nH]nc(NC(=O)c3ccc(N4CCN(C)CC4)cc3)c2C1)c1ccccc1 | 1.2
O=[N+]([O-])c1cn2c(n1)OC[C@@H](OCc1ccc(OC(F)(F)F)cc1)C2 | 1.38
NC[C@@H](c1cccs1)S(=O)(=O)c1ccccc1 | 1.36
Oc1c(I)cc(I)c2cccnc12 | 1.47
[H]/N=C(\N)c1ccc(-n2cc(-c3cc(/C(N)=N/[H])ccc3OC)nn2)cc1 | 1.05
COc1ccc(CN2CCOc3ccc([C@@](C)(O)CN(C)C)cc3C2)cc1C | 1.2
C[C@H](C(=O)Nc1ccc2oc(-c3ccncc3)nc2c1)c1ccccc1 | 1.09
CC[C@H](Sc1nc2ccccc2o1)C(=O)Nc1nnc(C)s1 | 1.3
CN1CCN(c2nccc3nc(-c4ccc(F)c(F)c4)[nH]c23)CC1 | 1.11
CC(=O)N1CCN(c2ccc(Oc3ccc(Cl)cc3O)cc2)CC1 | 1.51 (active)
O=C(OCc1ccccc1)N1CCC(c2cc(-c3ccncc3)c(-c3ccc(F)cc3)[nH]2)CC1 | 2.36 (active)
O=C1N(Cc2cc3ccccc3s2)C[C@H]2CN(Cc3ccccc3)CCN12 | 2.35 (active)
N#Cc1nc(-c2ccccc2)oc1S(=O)(=O)c1ccc(Cl)cc1 | 1.12
COC[C@H](C)NC(=O)CSc1ncnc2sc(-c3ccccc3)cc12 | 1.33
